Screen size: about 310,000 compounds; about 14,000 (4.5%) showed an effect of 50% or more. The effect is printed as a negative number. The sample as a whole holds a higher share of strong results than the screen did.
Molecular target: human ether-à-go-go-related gene (hERG) potassium channel (human, UniProt Q12809)
Assay: primary screen, population patch clamp on CHO cells stably expressing hERG; higher = less effect of the substance
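Also: peak tail current of the secondary pulse compared with the same well before compound.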

Sequence of human ether-à-go-go-related gene (hERG) potassium channel (Q12809 whole entry, looked up): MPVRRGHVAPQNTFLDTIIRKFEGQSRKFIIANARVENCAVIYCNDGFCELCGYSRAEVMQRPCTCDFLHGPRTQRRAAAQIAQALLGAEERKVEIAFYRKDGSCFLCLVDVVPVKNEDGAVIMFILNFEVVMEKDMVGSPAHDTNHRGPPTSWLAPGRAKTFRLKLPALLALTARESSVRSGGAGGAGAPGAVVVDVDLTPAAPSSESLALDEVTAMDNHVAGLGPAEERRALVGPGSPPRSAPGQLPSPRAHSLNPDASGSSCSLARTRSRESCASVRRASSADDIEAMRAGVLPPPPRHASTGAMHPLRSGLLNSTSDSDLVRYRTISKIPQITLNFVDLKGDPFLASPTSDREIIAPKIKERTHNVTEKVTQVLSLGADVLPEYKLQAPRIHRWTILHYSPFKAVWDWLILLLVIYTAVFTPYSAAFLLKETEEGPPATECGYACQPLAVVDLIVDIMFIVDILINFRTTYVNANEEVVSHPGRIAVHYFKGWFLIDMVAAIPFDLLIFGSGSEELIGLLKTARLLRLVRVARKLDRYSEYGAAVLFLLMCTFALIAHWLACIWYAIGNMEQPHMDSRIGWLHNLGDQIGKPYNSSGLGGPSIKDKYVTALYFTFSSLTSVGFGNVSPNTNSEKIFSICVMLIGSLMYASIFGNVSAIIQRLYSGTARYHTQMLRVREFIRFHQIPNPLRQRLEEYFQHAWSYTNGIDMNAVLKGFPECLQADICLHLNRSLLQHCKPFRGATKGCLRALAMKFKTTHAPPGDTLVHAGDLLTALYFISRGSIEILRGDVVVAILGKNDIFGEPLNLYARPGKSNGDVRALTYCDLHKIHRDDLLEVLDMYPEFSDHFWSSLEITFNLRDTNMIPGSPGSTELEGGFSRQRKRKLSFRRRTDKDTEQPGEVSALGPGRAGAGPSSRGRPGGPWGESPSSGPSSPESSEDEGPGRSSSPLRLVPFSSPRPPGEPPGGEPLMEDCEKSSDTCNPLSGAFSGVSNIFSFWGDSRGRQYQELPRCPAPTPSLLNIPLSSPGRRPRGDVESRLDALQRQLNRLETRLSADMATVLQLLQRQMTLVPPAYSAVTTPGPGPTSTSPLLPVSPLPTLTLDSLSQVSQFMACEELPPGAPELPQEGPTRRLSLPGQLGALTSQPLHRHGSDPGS

| SMILES | hERG current change (%, negative = inhibition) at 10uM [%] |
| --- | --- |
| Cc1cccc(-n2ncc3c(NCc4ccccc4)ncnc32)c1 | 12 |
| CC(C)NC(=O)C1CCN(C2CCN(Cc3nc(C(C)C)cs3)CC2)CC1 | -49.5 |
| COc1cccc(CNc2nc3ccccc3n2CCN2CCCCC2)c1OC | -63.6 |
| Cc1c(Cl)cccc1NC(=O)CCN1CCCCCC1 | -3.92 |
| C=C(Cl)CSC(=S)N(CC)CC | 12.1 |
| O=C(NCC(=O)N(CC1CCCO1)C1(C(=O)NC2CCCC2)CCCCC1)c1ccccc1 (centres unmarked) | 3.96 |
| CC1(c2nnc(Cc3ccccc3)o2)CC(c2ccccc2F)=NO1 (centres unmarked) | -12.6 |
| N#Cc1ccsc1NC(=O)CN1CCN(S(=O)(=O)c2cc(Cl)ccc2Cl)CC1 | -32 |
| CNC(=S)N1CCN(c2ccccc2OC)CC1 | 7.94 |
| CCCc1[nH]n(-c2ccc([N+](=O)[O-])cc2)c(=O)c1C(C)=NCc1ccncc1 | -52.4 |
| CCc1ccc(/C=N/NC(=O)c2nnn(-c3nonc3N)c2CN2CCOCC2)cc1 | -11.6 |
| COCCn1c(COc2ccc(C)cc2)nc2ccccc21 | -11.9 |
| Cc1cc(OCCOCCN(C)CCO)cc(C)c1Cl | -40.9 |
| CCOC(=O)N1CCC(NC(=O)c2cccc3c2C(=O)N(Cc2cccnc2)C3)CC1 | -13.9 |
| O=C(CSc1nnc(-c2ccccc2)n1Cc1ccco1)NCc1ccc2c(c1)OCO2 | -14.5 |
| CCOC(=O)c1ccc(NC(=O)CC2C(=O)N(c3ccccc3)C(=O)N2CCCOC)cc1 (centres unmarked) | -4.49 |
| CCC(C)NC(=O)C1CCN(S(=O)(=O)c2cc([N+](=O)[O-])ccc2Cl)CC1 (centres unmarked) | -0.184 |
| Cc1ccc(OCC(O)CN2CCN(Cc3ccc4c(c3)OCO4)CC2)c(C)c1.Cl (centres unmarked) | -57.1 |
| Cl.Nc1ncnc2sc3c(c12)CCNC3 | 25.4 |
| COc1ccc(-c2nc(CN3CCCC(C(=O)NC4CCCC4)C3)c(C)o2)cc1 (centres unmarked) | -64.4 |
| COc1cc(CN2CCc3ccc(NC(=O)CCc4ccccc4OC)cc3C2)ccc1O | -37.3 |
| COc1ccc2cc(C3CC(c4ccco4)=NN3S(=O)(=O)c3ccccc3)c(Cl)nc2c1 (centres unmarked) | 4.38 |
| CCCCC(=O)N1C/C=C\C(c2ccc(OC)cc2)N(Cc2ccc(F)cc2)C(=O)[C@H]1Cc1ccccc1 (some centres unmarked) | 7.51 |

| SMILES | hERG current change (%, negative = inhibition) at 10uM [%] |
| --- | --- |
| Cc1c(CC(=O)N2C[C@H]3C[C@@H](C2)c2cccc(=O)n2C3)c(=O)oc2c(C)c(O)ccc12 | 4.94 |
| O=C(CN1C(=O)c2ccccc2C1=O)Nc1ccc(S(=O)(=O)N2CCOCC2)cc1 | -16.9 |
| COCCNC(=O)c1cn(C)c2ccc(S(=O)(=O)N(C)C3CCCCC3)cc2c1=O | -27.7 |
| COc1ccc(C(=O)Nc2nnc(S(=O)(=O)N(C)Cc3ccccc3)s2)cc1 | 7.21 |
| Cc1ccc2c(c1)Sc1ccccc1CC2=O | -20.9 |
| CCOC(=O)CN(C(=O)c1ccccc1[N+](=O)[O-])C(C)(C)C | 9.73 |
| CCN(CC)CCC(c1ccc2c(c1)OCO2)c1c(OC)cc(OC)c2c(-c3ccccc3)cc(=O)oc12 (centres unmarked) | -65.4 |
| O=C(COC(=O)c1ccc(F)cc1F)NCCNC(=O)COC(=O)c1ccc(F)cc1F | 16.8 |
| CCn1nc(C)c(CNC(=O)Nc2ccccc2C(=O)OC)c1C | 13.5 |
| C=CCn1c(Cc2ccccc2)n[nH]c1=S | 11.7 |
| COc1ccc(-c2nnnn2C)cc1S(=O)(=O)NCCc1ccccc1 | -2.23 |
| O=C1NC(Cc2ccccc2)C(=O)N1Cc1cc([N+](=O)[O-])cc2c1OCOC2 (centres unmarked) | 7.47 |
| COC(=O)c1ccccc1NC(=O)NCc1ccccc1 | -3.24 |
| COc1ccccc1NC(=O)N1CCC(NC(=O)C2CCCCC2)CC1 | 5.27 |
| CC(=O)N(CCN(C)C)c1nc2cc3c(cc2s1)OCCO3.Cl | 10.6 |
| Cc1cccn2c(=O)c3cc(S(=O)(=O)c4ccccc4)c(=N)n(Cc4cccnc4)c3nc12 | -66.1 |
| O=C(N/C(=C\c1ccc(F)cc1)C(=O)N1CCOCC1)c1ccccc1 | -32 |
| Cc1cc(Cl)c(OCCCNC2CCCC2)c(Br)c1.O=C(O)C(=O)O | -56.9 |
| Cc1ccc(CN(C)CC(=O)NC(C)c2ccccc2)cc1 (centres unmarked) | -16 |
| O=C(c1cc(=O)c2ccccc2o1)N1CCN(c2ccccc2F)CC1 | -15.3 |
| COC(=O)CN(c1ccccc1)S(=O)(=O)c1ccccc1 | 4.04 |
| COc1ccc(N2CCN(Cc3cc(=O)oc4cc(-c5ccccc5)c(O)cc34)CC2)cc1 | -0.18 |
| CN(CC(=O)NC(=O)NCc1ccco1)Cc1nc2ccccc2c(=O)[nH]1 | -3.41 |

| SMILES | hERG current change (%, negative = inhibition) at 10uM [%] |
| --- | --- |
| CCOC(=O)C1(CC2CC2)CCN(Cc2ccc3cccc(F)c3n2)CC1 | -48.3 |
| COc1cc(/C=N/n2nnnc2N)cc(OC)c1OC | -0.774 |
| Cc1cc(C)n(CC(O)CN(c2cccc([N+](=O)[O-])c2)S(=O)(=O)c2ccccc2)n1 (centres unmarked) | 7.08 |
| CC(C)(C)c1csc(NC(=O)c2ccc3nccnc3c2)n1 | -57.2 |
| CCN1CCN(Cc2cc(=O)oc3cc4c(cc23)CCC4)CC1 | -29.7 |
| Cc1ccc(CNc2ccc3c(c2)OCO3)cc1 | -4.29 |
| O=C(NCc1cccs1)C1CCN(S(=O)(=O)c2cccc([N+](=O)[O-])c2)CC1 | -15.7 |
| CSCCC(NC(=O)c1ccc([N+](=O)[O-])cc1Cl)C(=O)OCC(=O)N(C)C (centres unmarked) | -2.34 |
| CC(=O)Nc1ccc(NC(=O)CSc2nnc(C)n2-c2ccccc2)cc1 | 26.1 |
| CCN(CC)S(=O)(=O)c1ccc(N2CCOCC2)c(NC(=O)c2ccccc2F)c1 | -15.8 |
| CC1CN(CCCCSc2ccc(Cl)cc2)CC(C)O1.O=C(O)C(=O)O (centres unmarked) | -31.6 |
| CCOc1ccc(NC(=O)Nc2ccc3c(c2)nc(C)n3C)cc1 | 1.49 |
| CCOC(=O)c1sc(NC(=O)COC(=O)CNC(=O)c2ccco2)c(C(=O)OCC)c1C | 4.08 |
| COc1ccc(NC(=O)CNC(=O)Cc2cccc3ccccc23)c(OC)c1 | 2.01 |
| O=C(c1ccco1)N1N=C(c2ccc3nccnc3c2)CC1c1ccccc1 (centres unmarked) | -22.3 |
| O=C(CCCC1=NS(=O)(=O)c2ccccc2N1)N1CCN(c2ccc(Cl)cc2)CC1 | -61.1 |
| Cc1cccc(C)c1NC(=O)C(NC=O)c1ccccc1 (centres unmarked) | -64.1 |
| CCN(CC)CCNc1ncnc2c1sc1nc(N3CCOCC3)c3c(c12)CC(C)(C)SC3 | -71.1 |
| Cc1c(C(=O)NC2CCN(Cc3ccccc3)C2)oc2ccc(Br)cc12 (centres unmarked) | -61.8 |
| Cn1c(-c2ccc(Br)cc2)cnc1NCc1cccnc1 | -41.3 |
| CC(C)Oc1ccc(C(=O)NC2CCCCC2)cc1 | 10.3 |
| O=C(NCCN1CCN(c2ccccc2)CC1)Nc1cccc(Br)c1 | -58.1 |
| NS(=O)(=O)c1ccc(F)c(C(=O)O)c1 | 8.68 |

| SMILES | hERG current change (%, negative = inhibition) at 10uM [%] |
| --- | --- |
| CCCCCCn1c(NCC)nc2c1c(=O)[nH]c(=O)n2C | -14.7 |
| COc1ccc(CCNc2nc(=O)[nH]nc2C)cc1OC | 2.35 |
| O=C(NCCN1CCN(Cc2ccccc2)CC1)Nc1cc(Cl)cc(Cl)c1 | -75.2 |
| CCOc1ccc(C(=O)NC(C(=O)NCCc2ccc(OC(F)F)cc2)C(C)C)cc1 (centres unmarked) | -62.6 |
| CCN(CC)CCSc1nc(O)c(Cc2ccccc2)c(=O)n1-c1ccccc1.Cl | 15.8 |
| CCOC(=O)CNC(=O)CSc1ccc(-c2nc3ccccc3[nH]2)cn1 | -6.35 |
| CCOC(=O)c1cccc(OCC(O)CNCCOc2ccccc2F)c1 (centres unmarked) | -63 |
| CC(=O)N1c2ccc(S(=O)(=O)NC(CC(=O)O)c3ccc(Br)cc3)cc2CC1C (centres unmarked) | 22.3 |
| Cc1ccc(C(=O)c2ccc(N3CCOCC3)c(F)c2)cc1 | -22 |
| Oc1ccccc1CNc1nc2ccccc2n1CCN1CCCCC1 | -2.31 |
| N#C/C(=C/c1ccc(F)cc1)S(=O)(=O)c1ccccc1 | 21.3 |
| COc1ccc(CN2CCN(c3ncccn3)CC2)c(C)c1C | -35.9 |
| O=C(NCCc1ccc(Cl)cc1)C1CC(=O)N(CCc2ccccc2)C1 (centres unmarked) | -62 |
| O=C(c1ccc(C(F)(F)F)cc1)C1CCCN(C(=O)c2csnn2)C1 (centres unmarked) | -22.6 |
| CN(Cc1ccc(Br)cc1)C(=O)CCN1C(=O)c2cccc([N+](=O)[O-])c2C1=O | 21.8 |
| CCC(=O)c1ccc(OCC(O)Cn2nc(C)cc2C)cc1 (centres unmarked) | -7.44 |
| Cc1ccc(S(=O)(=O)/C(C#N)=C/c2c(N3CCOCC3)nc3c(C)cccn3c2=O)cc1 | -56 |
| COc1ccc(C(CNC(=O)c2cc3ccccc3cc2OC)N2CCCC2)cc1 (centres unmarked) | -67.5 |
| CC(C)CN(C(=O)COC(=O)/C=C/c1ccccc1)C1CCS(=O)(=O)C1 (centres unmarked) | -10.7 |
| COc1ccc(OCCOCCN2CCOCC2)cc1 | 5.25 |
